Bioassay records from PubChem BioAssay.
Most compounds without a hit are left out; they make up all but 17% or so of the library.
TDP1 cell noCPT: qHTS for Inhibitors of human tyrosyl-DNA phosphodiesterase 1 (TDP1): qHTS in cells in absence of CPT. DT40 Tdp1-/- hTDP1 cells, no CPT, ATP luminescence, 48 h. Potency, µM (highest dose often 46.2 µM), without a hit: at the top dose activity change, negative = growth inhibition, hits mostly inhibitors. actives 15% (n = 420,000). AID 686978, 2013; further: on the % scale 0 is the no-effect control and ±100 the full control effect; nearly all actives have a fitted effect of over 55% in size
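Stably hTDP1-transfected Tdp1-null chicken DT40 cells were treated with library compounds minus camptothecin and grown for at least 48 hr at 37 °C, after which cellular ATP was quantified by luminescence.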
HT1080 IDH1KD tx: HT-1080 IDH1 knockdown cell toxicity (counter line); HT-1080 IDH1 knockdown viability, ATP luminescence, 48 h; Potency, µM (doses to about 46.1 µM), for the others: top-dose activity, negative = toxicity, usual class: cytotoxic; actives 2% (n = 360,000);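 further: 0% = DMSO wells and -100% = cell-free medium wells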
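After a 2 h attachment period, IDH1KD HT-1080 cells took pin-transferred compound for 48 h at 37 °C; ATP-based luminescence after 10 min room-temperature reagent incubation reported viability.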
DT40 TDP1 CPT: DT40-hTDP1 cell growth loss with CPT; Potency, µM (highest dose often 46.2 µM), without a hit: at the top dose activity change, negative = growth inhibition, actives largely listed as inhibitors; actives 12% (n = 420,000); chicken DT40 Tdp1-/-;hTDP1 cells + 20 nM CPT, ATP luminescence, 48 h; AID 686979; further: on the % scale 0 is the no-effect control and ±100 the full control effect; nearly all actives have a fitted effect of over 55% in size
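Cell growth measured by CellTiter-Glo luminescence after a minimum 48 h, 37 C compound exposure with 20 nM CPT in Tdp1-knockout DT40 cells stably expressing hTDP1, seeded 400/well; qHTS titration format.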
HepG2 tox: counter-screen for TGF-b inhibitors: cytotoxicity in HepG2 cells; HepG2 CAGA-GFP viability, ATP luminescence, 18 h; Potency, µM (titrated, usually from 46.1 µM), for inactives: at the highest dose activity change, negative = cytotoxicity, actives largely listed as cytotoxic; actives 0.76% (n = 410,000)
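HepG2 CAGA-GFP cells (1000/well, DMEM with 1% FBS) received compound, then TGF-beta at 500 pg/mL final, and were incubated 18 hours at 37 degrees C. Viability was read by CellTiter-Glo luminescence. Media-only wells were set as complete cell-killing and DMSO as no toxicity.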
TGFb inhibitor: blocks TGF-b signaling; HepG2 CAGA-GFP TGF-b/SMAD3 reporter, GFP fluorescence, 18 h; TGF-beta stimulated, 500 pg/mL final; Potency, µM (top dose mostly 46.1 µM), without a hit: top-dose activity, negative = inhibition, actives largely listed as inhibitors; actives 1.2% (n = 410,000); further: on the % scale 0 is the no-effect control and ±100 the full control effect; nearly all actives have a fitted effect of over 65% in size
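Per well, imaged GFP fluorescence of HEPG2 CAGA-GFP cells gives the signal; cells get compound, then TGF-beta (500 pg/mL final), 18 h at 37 degrees C; %Activity versus -TGF-beta and +DMSO controls.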
HT1080-NT tox: kills 2HG-producing HT-1080-NT fibrosarcoma cells; HT-1080-NT fibrosarcoma viability, CellTiter-Glo ATP luminescence, 48 h; AID 686970; Potency, µM (titrated, usually from 46.1 µM), without a hit: at the top dose activity, negative = less viability, actives largely listed as cytotoxic; actives 1.6% (n = 360,000);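 further: NT is the 2HG producing partner of a matched IDH1 knockdown line; 0% = DMSO-treated cells and -100% = media-only wells without cells; nearly all actives have a fitted effect of over 55% in size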
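Viability of the 2HG-overproducing fibrosarcoma line after 48 hours of compound exposure at 37 degrees C was determined by luminescence with CellTiter-Glo, and concentration-effect curves were then fitted and categorized.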
Active calls of the source: *; [ ] = remark or other dose. The call rests on the fitted dose curve; in most records, active means well fitted curve in the direction sought with a large enough effect; inconclusive means small, poorly fitted or top-dose-only effect, or another doubt; inactive means no such curve, though single readings can be large; an effect the other way counts as inactive or inconclusive. Potency means the concentration at half of the fitted maximal effect.

Screening Oc1cccc(-c2ccc3nccn3c2)c1 returned TDP1 cell noCPT inconclusive, HT1080 IDH1KD tx inconclusive, DT40 TDP1 CPT inconclusive, HepG2 tox -38%, TGFb inhibitor inconclusive and HT1080-NT tox -23%.
For COc1ccc(OCCCC(=O)OCC(=O)c2ccc3c(c2)NC(=O)CO3)cc1 the results were TDP1 cell noCPT -16%, HT1080 IDH1KD tx 16%, DT40 TDP1 CPT -4%, HepG2 tox 0%, TGFb inhibitor -17% and HT1080-NT tox 11%.
Cc1ccc2c(c1)CN(CCNC(=O)c1ccc3nc(C)[nH]c3c1)CC(C)O2 (stereo not drawn) was read as TDP1 cell noCPT -7% and DT40 TDP1 CPT 7%[9.04 µM].
`Cc1cc2nc(-c3cccc(Br)c3)c(Cc3ccsc3)n2c(C)c1Br` gave TDP1 cell noCPT inconclusive, HT1080 IDH1KD tx -16%, DT40 TDP1 CPT inconclusive and HT1080-NT tox -6%.
Screening COC(=O)C1C=CC(OC2OC(COC(C)=O)C(OC(C)=O)C(OC(C)=O)C2OC(C)=O)n2c(=O)n(-c3ccccc3)c(=O)n21 (stereo not drawn) returned TDP1 cell noCPT 0.82µM*, HT1080 IDH1KD tx 5.8µM*, DT40 TDP1 CPT 0.73µM*, HepG2 tox -86%, TGFb inhibitor inconclusive and HT1080-NT tox inconclusive.
COc1cccc(-n2c(SCC(=O)N3CCCCC3)nc3c([nH]c4ccccc43)c2=O)c1 was read as TDP1 cell noCPT 21µM*, HT1080 IDH1KD tx -2%, DT40 TDP1 CPT inconclusive, HepG2 tox 2%, TGFb inhibitor -6% and HT1080-NT tox 6%.
O=C(Nc1ccc(NC(=S)NC(=O)C(c2ccccc2)c2ccccc2)cc1)c1ccccc1 was read as TDP1 cell noCPT 15µM*, HT1080 IDH1KD tx inconclusive, DT40 TDP1 CPT inconclusive, HepG2 tox 16%, TGFb inhibitor 1% and HT1080-NT tox -26%.
Cn1c(=O)c2c(nc(NCc3ccccc3)n2Cc2ccc(Cl)c(Cl)c2)n(C)c1=O was read as TDP1 cell noCPT 7.3µM*, DT40 TDP1 CPT 8.2µM*, HepG2 tox -45% and TGFb inhibitor inconclusive.
Cc1cccc(-n2ncc3c(NCc4ccccn4)ncnc32)c1 was read as TDP1 cell noCPT inconclusive, HT1080 IDH1KD tx -2%, DT40 TDP1 CPT inconclusive, HepG2 tox 80%, TGFb inhibitor 0% and HT1080-NT tox 1%.
Screening Nc1cccc2c1C(=O)N(CC(=O)NC13CC4CC(CC(C4)C1)C3)C2=O returned TDP1 cell noCPT -2%, HT1080 IDH1KD tx -2%, DT40 TDP1 CPT -8%, HepG2 tox 0%, TGFb inhibitor 1% and HT1080-NT tox -3%.
For Cc1ccc(CNC(=O)c2oc3ccc(S(=O)(=O)N4CCOCC4)cc3c2C)cc1 the results were TDP1 cell noCPT inconclusive, HT1080 IDH1KD tx -27%, DT40 TDP1 CPT -16%, HepG2 tox -17%, TGFb inhibitor -7% and HT1080-NT tox -4%.
CC(CCc1ccccc1)NC(=O)Cn1ncc2c3ccccc3n(Cc3ccccc3F)c2c1=O (stereo not drawn) was read as TDP1 cell noCPT 8.2µM*, DT40 TDP1 CPT 8.2µM*, HepG2 tox 2% and TGFb inhibitor -8%.
Screening CCOC(=O)Cn1c2ccccc2n2nc(CCC(=O)O)c(=O)nc12 returned TDP1 cell noCPT -10%, HT1080 IDH1KD tx inconclusive, DT40 TDP1 CPT 11%, HepG2 tox 7%, TGFb inhibitor 17% and HT1080-NT tox 15%.
For Cc1ccc(C(=O)c2cn(Cc3cccc(C)c3)c3nc(C)ccc3c2=O)cc1 the results were TDP1 cell noCPT 21µM*, DT40 TDP1 CPT inconclusive, HepG2 tox -39% and TGFb inhibitor inconclusive.
Screening COc1ccc(C2c3[nH]c4ccccc4c3C[C@H]3C(=O)N(C4CCN(Cc5ccccc5)CC4)CC(=O)N23)cc1OC (stereo partly drawn) returned TDP1 cell noCPT inconclusive, HT1080 IDH1KD tx -27%, DT40 TDP1 CPT 21µM*, HepG2 tox -18%, TGFb inhibitor inconclusive and HT1080-NT tox inconclusive.
For COc1ccc(C(CNC(=O)c2ccc(S(=O)(=O)Nc3ccc(F)cc3)cc2)N(C)C)cc1 (stereo not drawn) the results were TDP1 cell noCPT 23µM*, HT1080 IDH1KD tx inconclusive, DT40 TDP1 CPT 16µM*, HepG2 tox -28%, TGFb inhibitor -19% and HT1080-NT tox inconclusive.
Screening CCCc1cc(C(=O)OC)c(NC(=O)c2cc(C)on2)s1 returned TDP1 cell noCPT -16%, HT1080 IDH1KD tx 11%, DT40 TDP1 CPT -12%, HepG2 tox -8%, TGFb inhibitor -23% and HT1080-NT tox 7%.
CSc1ncc(C(=O)Nc2ccc(C(C)=O)cc2)c(-c2ccccc2)n1 was read as TDP1 cell noCPT inconclusive, HT1080 IDH1KD tx 0%, DT40 TDP1 CPT inconclusive, HepG2 tox -22%, TGFb inhibitor -22% and HT1080-NT tox 0%.
Screening Cc1cccnc1C(NC(=O)C1CCN(CCCOc2ccc(F)cc2)CC1)c1ccccc1 (stereo not drawn) returned TDP1 cell noCPT 21µM*, HT1080 IDH1KD tx inconclusive, DT40 TDP1 CPT inconclusive, HepG2 tox -18%, TGFb inhibitor inconclusive and HT1080-NT tox inconclusive.
For O=C(CSc1nnc2ccc3ccccc3n12)c1ccc(F)cc1 the results were TDP1 cell noCPT 16µM*, DT40 TDP1 CPT inconclusive, HepG2 tox -7% and TGFb inhibitor 24%.
For CN(C)CCCN(C(=O)c1ccc(S(=O)(=O)N2CCCCCC2)cc1)c1nc2c(F)cc(F)cc2s1 the results were TDP1 cell noCPT 16µM*, HT1080 IDH1KD tx -3%, DT40 TDP1 CPT inconclusive, HepG2 tox 0%, TGFb inhibitor -15% and HT1080-NT tox -7%.
`CN(C)C(=O)CCc1ccc2c3c([nH]c2c1)[C@]1(C)[C@@H](C(=O)N2CCCCC2)C[C@H](CC(=O)NCc2cccc(C(F)(F)F)c2)C(=O)N1CC3` gave TDP1 cell noCPT 21µM*, HT1080 IDH1KD tx -15%, DT40 TDP1 CPT 21µM*, HepG2 tox -5%, TGFb inhibitor inconclusive and HT1080-NT tox -9%.
NC(=O)CC(NC(=O)c1ccc(Br)cc1)c1ccc(NCc2ccc(F)cc2)c([N+](=O)[O-])c1 (stereo not drawn) was read as TDP1 cell noCPT inconclusive, HT1080 IDH1KD tx -4%, DT40 TDP1 CPT inconclusive, HepG2 tox -41%, TGFb inhibitor -11% and HT1080-NT tox -1%.
For O=C(Cc1ccc(Cl)cc1Cl)NCc1cccnc1 the results were TDP1 cell noCPT 2%, HT1080 IDH1KD tx 7%, DT40 TDP1 CPT -4%, HepG2 tox -5%, TGFb inhibitor 0% and HT1080-NT tox 1%.
